About 5,100 (6%) of roughly 85,000 compounds were called active. Only a selection was taken, and actives are over-represented in it overall. A number with no mark means an inactive call.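 The calls were made as follows: active = viability at or below 40%; inactive = viability above 40%.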
Assay: H69AR cell viability reduction – human, 86K library, primary screen (AID 598);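 also: multidrug resistant small cell line overexpressing MRP-1 efflux transporter; 100% = mean luminescence of untreated control wells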
Details: H69AR lung tumor viability, ATP luminescence, 72 h; at 10 µM; active compounds read low

Compared with `C=CCN(C(=O)Nc1ccc2oc(C)nc2c1)c1ccccc1`, `O=C(Cc1cccc2ccccc12)Nc1ccc2oc(-c3ccccc3)nc2c1` is lower in viability: 78.7% for the first, 59.7% for the second.

First: COc1ccc(-c2nn(-c3ccccc3)cc2C(=O)Nc2nc(CC(C)=O)ns2)cc1
Second: COc1ccc(C(=O)NC(=O)CSc2nnc(-c3ccco3)n2-c2ccccc2)cc1
The viability of the first is lower: 86.5% for the first, 95.2% for the second.

First: COc1cc(C(=O)Nc2nccs2)cc(OC)c1OC
Second: CCOc1cc(C(=O)Nc2c(C)ccc3nsnc23)cc(OCC)c1OCC
The viability of the first is higher: 84.2% for the first, 78.3% for the second.

First: C/C=C/C(=O)Nc1nnc(C(C)C)s1
Second: CCOCc1nnc(NC(=O)CSc2ccc(C)cc2)s1
The viability of the first is higher: 96.5% for the first, 94.8% for the second.

Compared with `O=C(Nc1ccccc1)c1ccc2c(c1)OCO2`, `COc1ccc(NC(=O)CC2COc3ccccc3O2)c(OC)c1` (centres undefined) is higher in viability: 82.3% for the first, 105% for the second.

Going from `Cc1nn(C(C)CC(=O)O)c(C)c1C` (centres undefined) to `CCc1c(O)nc(SCC(=O)Nc2ccccc2)n(C(C)CC)c1=O` (centres undefined), the viability falls from 98.2% to 74.6%.

Going from `CCCCNC(=O)C1(c2ccc(OC)cc2)CCOCC1` to `COc1ccc(C(=O)Nc2ccc(CN3CCOCC3)cc2)cc1`, the viability rises from 93.8% to 98.4%.

Going from `CCOc1ccc(NC(=O)c2ccccc2NS(C)(=O)=O)cc1` to `COC(=O)c1ccccc1NC(=O)CN(Cc1ccc(Cl)cc1)S(C)(=O)=O`, the viability falls from 94.1% to 60.9%.

Going from `C=CCn1c(CSc2nc3ccccc3s2)nnc1SCC(=O)NCc1ccco1` to `C=CCn1c(SCC(=O)NCc2ccccc2)nnc1-c1cc(Br)ccc1O`, the viability rises from 54.6% to 87.8%.

Compared with `Oc1ccc(-c2csc(Nc3cccnc3)n2)cc1`, `Cc1nc(-c2ccc(NC(=O)c3cccs3)cc2)cs1` is higher in viability: 54.4% for the first, 70.7% for the second.

Compared with `COc1ccc(C(=O)Nc2nc(-c3ccc(S(=O)(=O)N4CCOCC4)cc3)cs2)cc1`, `O=C(Nc1cccc(F)c1)c1ccc(S(=O)(=O)N2CCCC2)cc1` is higher in viability: 58% for the first, 84.8% for the second.

First: CCOC(=O)C1=C(CNC2CCCCC2)NC(=O)NC1c1cc(C)ccc1C (centres undefined)
Second: CCOC(=O)C1=C(CN2CCc3ccccc32)NC(=O)NC1c1ccc(Cl)cc1 (centres undefined)
The viability of the first is higher: 80.5% for the first, 48.1% for the second.

Compared with `COc1ccccc1NC(=O)C1=C(C)Nc2nnnn2C1c1cccc(Br)c1` (centres undefined), `COC(=O)C1=C(C(=O)c2ccc(C)cc2)C(c2ccccc2)n2nnnc2N1` (centres undefined) is higher in viability: 45.1% for the first, 93.9% for the second.

Compared with `CC(C)C(NC(=O)c1ccc(Cl)cc1)C(=O)O` (centres undefined), `CC(C)NC(=O)C(=O)NCCN1CCN(S(=O)(=O)c2ccc(Cl)cc2)CC1` is lower in viability: 111% for the first, 94.6% for the second.

Going from `O=c1c2ccccc2nnn1CSc1nc2sc3c(c2c(=O)n1CC1CCCO1)CCC3` (centres undefined) to `Cn1c(NN)nc2sc3c(c2c1=O)CCC3`, the viability rises from 54.9% to 96.5%.

Going from `CC(C)CCNC(=O)CC1C(=O)N(Cc2ccccc2)C(C)c2nc3ccccc3n21` (centres undefined) to `CCn1c(Cc2ccccc2)nnc1SCC(=O)Nc1ccccc1`, the viability falls from 102% to 90%.

Going from `COc1ccc(C2(CNC(=O)C(c3ccccc3)c3ccccc3)CCOCC2)cc1OC` to `O=C(CSc1nnc(-c2ccco2)n1-c1ccccc1)NCCc1ccccc1`, the viability rises from 74.8% to 82%.

Going from `O=C(CC(NCCN1CCOCC1)C(=O)O)Nc1cccc(Cl)c1` (centres undefined) to `O=C(c1cccc(N2CCCC2=O)c1)N1CCOCC1`, the viability rises from 94.2% to 110%.

Compared with `CCCn1c(SCC(=O)Nc2cccc(C(=O)OCC)c2)nnc1-c1ccoc1C`, `CCOC(=O)Cc1csc(NC(=O)CSc2nnc(-c3cccnc3)n2Cc2ccco2)n1` is higher in viability: 78.9% for the first, 100% for the second.

Compared with `COC(=O)c1cc2nc(-c3ccccc3)cc(C(F)(F)F)n2n1`, `COC(=O)Cn1nc(-c2ccccc2)c2cc(Cl)ccc21` is higher in viability: 90.6% for the first, 98.3% for the second.

Going from `O=C(O)CCC(=O)NCc1ccc(C(=O)O)cc1` to `O=C(CCn1c(SCC(=O)c2ccccc2)nc2ccccc2c1=O)NCc1ccc(F)cc1`, the viability rises from 96% to 97.6%.

Going from `O=C(Nc1cc(-c2nn(CC(=O)N3CCCCC3)c(=O)c3ccccc23)ccc1N1CCOCC1)c1ccc(Cl)cc1` to `O=C(Nc1ccccc1-c1nnn(CC(=O)N2CCCc3ccccc32)n1)c1cccc(Cl)c1`, the viability rises from 93.1% to 102%.

Going from `Cc1ccc(-c2cnc(NC(=O)CCC(=O)N(C)Cc3ccccc3)n2C)cc1` to `Cc1ccc(S(=O)(=O)c2c(COC(=O)c3cccc(Cl)c3)c(-c3ccccc3)nn2C)cc1`, the viability falls from 100% to 87.9%.

Going from `Cc1cccc(-c2nc3c(c(SCC(=O)N4CCOCC4)n2)CCCC3)c1` to `Cn1c(=O)c2c(SCC(=O)N3CCOCC3)nc(C3CC3)nc2n(C)c1=O`, the viability rises from 70.3% to 81.8%.

First: Cc1cc(C)n(-c2cc(Oc3ccccc3)ncn2)n1
Second: Cc1cc(Oc2ccccc2)nc(N2CCOCC2)n1
The viability of the first is higher: 100% for the first, 94.1% for the second.

First: O=C(CSc1nc2cccnc2n1Cc1ccccc1)N1CCc2ccccc21
Second: CC(C)(C)NC(=O)Cn1c(SCC(=O)Nc2nccs2)nc2ccccc21
The viability of the first is lower: 70.1% for the first, 92.5% for the second.

Compared with `C=CCO/N=C(\C)c1c(O)c(C)c(-c2ccccc2)n(-c2ccccc2)c1=O`, `CCOCCOCCC(C(=O)O)P(=O)(c1ccccc1)c1ccccc1` (centres undefined) is higher in viability: 96.7% for the first, 103% for the second.

Compared with `O=C(NCC1CCC(C(=O)O)CC1)OCc1ccccc1` (centres undefined), `CC(=O)OC(C(=O)NC1CCCCC1)c1ccccc1` (centres undefined) is lower in viability: 98.5% for the first, 92.1% for the second.

Going from `COCCOC(=O)C1=C(C)NC(=O)CC1c1cc2c(cc1Br)OCO2` (centres undefined) to `COc1ccc(C2CC(=O)Nc3cc(C)c(C)cc32)c(OC)c1OC` (centres undefined), the viability falls from 97.1% to 78.6%.

Compared with `CCCNC(=S)N1CCC(NC(=O)C23CC4CC(CC(C4)C2)C3)CC1`, `O=S(=O)(N1CCCCC1)N1CCNCC1` is lower in viability: 101% for the first, 100% for the second.

Compared with `CCCCCN1CC(O)=C(c2nc(-c3ccc(Cl)cc3)cs2)C1=N`, `COC(=O)c1ccccc1Sc1c(/C=N/OCc2ccc(Cl)cc2)c(C(F)(F)F)nn1C` is lower in viability: 99% for the first, 79.2% for the second.

Going from `COc1ccc(C(=O)Nc2ccc(F)cc2F)cc1` to `COc1cccc(NC(=O)CN(C)S(=O)(=O)c2ccc(C)cc2)c1`, the viability falls from 94.2% to 89.9%.

Going from `COc1ccc(C2=NOC3(CC(=O)N(c4ccc(C)cc4)C3=O)C2)cc1` (centres undefined) to `COCCn1c(-c2ccc(OC)c(OC)c2)nc2ccccc21`, the viability falls from 98.4% to 92.7%.

Compared with `COC(=O)Cn1c2ccc(C)cc2c2nc(C)sc21`, `CCCn1c(C(O)c2cc(OC)ccc2OC)nc2ccccc21` (centres undefined) is lower in viability: 98.6% for the first, 95.3% for the second.

Going from `COc1ccc(Br)cc1CN1CCN(C(=O)c2cccc(OC)c2OC)CC1` to `OC(COc1ccc2c(c1)CCC2)CN1CCN(c2cccc(Cl)c2)CC1` (centres undefined), the viability rises from 70.4% to 75%.

Going from `CCN(CC)C(=O)CSc1nnc(-c2cccc(OC)c2)o1` to `Cc1cc(C)n(C(=O)CCNC(=O)c2ccccc2Cl)n1`, the viability rises from 76.1% to 104%.

Compared with `CN(C)C(=O)c1cc(Br)ccc1Cl`, `COC(=O)c1[nH]c2ccc(Br)cc2c1NC(=O)Oc1ccccc1` is lower in viability: 100% for the first, 80.6% for the second.

Compared with `COc1ccc(C2C(C#N)=C(/N=C/N3CCOCC3)OC3=C2C(=O)CC(C)(C)C3)cc1OC` (centres undefined), `O=C(c1ccco1)N1CCN(C(=O)C2CCCN(S(=O)(=O)c3cccc4nsnc34)C2)CC1` (centres undefined) is lower in viability: 96.7% for the first, 91.1% for the second.

Going from `CC(C)NS(=O)(=O)c1ccc(NC(=O)C2CCCCC2)cc1` to `CNC(=S)N1N=C(c2ccccc2)CC1c1ccc(Br)cc1` (centres undefined), the viability falls from 109% to 76.7%.

For `CCNC(=O)c1sccc1-n1cccc1`, the viability was 103%.

With `COc1ccc(-c2nn(-c3ccccc3)cc2C(=O)Nc2nccs2)cc1OC` the viability was 17.2% (active).
With `CCC(C)c1ccc(O)c(/C=N/O)c1` (centres undefined) the viability was 21.6% (active).
With `C=CCn1c(SCC(=O)Nc2nc3ccccc3s2)nnc1-c1ccccc1O` the viability was 27.4% (active).
In the case of `COc1ccc(OC)c(Nc2nc(-c3ccc(O)c(O)c3)cs2)c1`, the viability is reported as 30.8% (active).
In the case of `CCOC(=O)C1=C(CN2CCc3ccccc32)NC(=O)NC1c1cccc([N+](=O)[O-])c1` (centres undefined), the viability is reported as 16.4% (active).
With `COc1ccc(C2=CC(c3cccc(OC)c3)n3nnnc3N2)cc1` (centres undefined) the viability was 11.4% (active).
For `CCCc1nc2sc3c(c2c(=O)n1NC(=O)CCCl)CCCC3`, the viability was 36% (active).
With `COc1cccc2cc(C(C)N(CCCN3CCOCC3)C(=O)Nc3ccc(Cl)cc3)oc12` (centres undefined) the viability was 31.7% (active).
With `CCn1c(SCC(=O)Nc2cccc(F)c2)nnc1-c1cc2cc(Br)ccc2o1` the viability was 34.7% (active).
In the case of `Cn1nc(-c2ccccc2)c(CSc2cccc(Cl)c2)c1Cl`, the viability is reported as 22% (active).
In the case of `CC(=O)c1ccc(Oc2cc(C)nc(-n3nc(C)cc3C)n2)cc1`, the viability is reported as 23.4% (active).
For `CCCOc1ccccc1C1CC(=O)Nc2cc3c(cc21)OCO3` (centres undefined), the viability was 25.9% (active).
For `CCOC(=O)N1CCN(S(=O)(=O)c2ccc(C(=O)Nc3ccc(F)cc3F)cc2)CC1`, the viability was 20.4% (active).
With `CCN(CC)CCn1c2ccc(Cl)cc2c2nc(C)sc21` the viability was 20.6% (active).
With `COc1cccc(-c2nnc(NC(=O)c3ccc(S(=O)(=O)N(CC(C)C)CC(C)C)cc3)o2)c1` the viability was 13.2% (active).
With `Clc1ccc(C2=CSC3=Nc4cccc5cccc(c45)N23)cc1` the viability was 27.7% (active).
With `CC(C)c1ccc(NC(=O)NC2CCCCC2)cc1` the viability was 25.6% (active).
For `COc1ccc(-c2nc3ccccc3n2CCC(C)C)cc1OC`, the viability was 28.8% (active).
For `O=C(Nc1ccc2oc(-c3ccc4ccccc4c3)nc2c1)c1cccs1`, the viability was 2.65% (active).
In the case of `Cc1cccc(C)c1NC(=O)CCCSc1nnc(-c2ccco2)n1-c1ccccc1`, the viability is reported as 34.3% (active).
